Results filed as inconclusive are left out. Calls of active or inactive are those of the source. Calls follow the shape of the dose curve; as a rule, active = well fitted curve in the direction sought with a large enough effect; inconclusive = small, poorly fitted or top-dose-only effect, or another doubt; inactive = no such curve, though single readings can be large; an effect the other way counts as inactive or inconclusive.
Tests used:
[1] = tested on: HACAT; experiment: qHTS assay to identify novel small-molecules to repurpose for Merkel cell carcinoma treatment (AID 1296009); conditions: MCC and control cell lines, CellTiter-Glo viability, 72 h; at 44.8 µM (top of the series) unless noted; also: nearly all actives have a fitted effect of over 60% in size
Outline: (§1)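 Dose-response viability screen; 72 hr exposure at 37 degree celsius; CellTiter-Glo added, 10 min room temperature, luminescence read; RLUs scaled between no-cell and DMSO wells.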

[2] = tested on: NIH3T3; experiment: as above; conditions: MCC and control cell lines, CellTiter-Glo viability, 72 h; at 44.8 µM (top of the series) unless noted
Outline: as §1

[3] = tested on: C33A; experiment: Primary qHTS to identify gynecologic anti-cancer compounds using libraries of approved drugs and bioactive compounds (AID 1345084); conditions: Gynecologic cancer cell panel viability, ATPlite luminescence, 48 h; series mostly up to 57.5 µM; also: nearly all actives have a fitted effect of over 55% in size
Outline: (§2)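 Measured: luminescence after ATPlite addition (15 min, RT). Exposure: 48 h, 37 C, 5% CO2.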

[4] = tested on: CAOV3; experiment: as above; conditions: Gynecologic cancer cell panel viability, ATPlite luminescence, 48 h; series mostly up to 57.5 µM
Outline: as §2

[5] = tested on: CASKI; experiment: as above; conditions: Gynecologic cancer cell panel viability, ATPlite luminescence, 48 h; series mostly up to 57.5 µM
Outline: as §2

[6] = tested on: Es-2; experiment: as above; conditions: Gynecologic cancer cell panel viability, ATPlite luminescence, 48 h; series mostly up to 57.5 µM
Outline: as §2

[7] = tested on: HeLa; experiment: as above; conditions: Gynecologic cancer cell panel viability, ATPlite luminescence, 48 h; series mostly up to 57.5 µM
Outline: as §2

[8] = tested on: Hek293T; experiment: as above; conditions: Gynecologic cancer cell panel viability, ATPlite luminescence, 48 h, control line for the selectivity index; series mostly up to 57.5 µM
Outline: as §2

[9] = tested on: JEG-3; experiment: as above; conditions: Gynecologic cancer cell panel viability, ATPlite luminescence, 48 h; series mostly up to 57.5 µM
Outline: as §2

[10] = tested on: OV90; experiment: as above; conditions: Gynecologic cancer cell panel viability, ATPlite luminescence, 48 h; series mostly up to 57.5 µM
Outline: as §2

[11] = tested on: PA-1; experiment: as above; conditions: Gynecologic cancer cell panel viability, ATPlite luminescence, 48 h; series mostly up to 57.5 µM
Outline: as §2

[12] = tested on: SKOV3; experiment: as above; conditions: Gynecologic cancer cell panel viability, ATPlite luminescence, 48 h; series mostly up to 57.5 µM
Outline: as §2

[13] = tested on: Tov-21-G; experiment: as above; conditions: Gynecologic cancer cell panel viability, ATPlite luminescence, 48 h; series mostly up to 57.5 µM
Outline: as §2

[14] = tested on: Tov112D; experiment: as above; conditions: Gynecologic cancer cell panel viability, ATPlite luminescence, 48 h; series mostly up to 57.5 µM
Outline: as §2

Measured: Potency

O=C(O)/C=C/c1ccc2occc2c1O[C@@H]1O[C@H](CO)[C@@H](O)[C@H](O)[C@H]1O
inactive: all assays above

C/C=C1/CC2C(=O)Nc3cc(O)c(OC)cc3C(=O)N2C1 (centres undefined)
inactive: all assays above

COC(=O)C(CC1(O)c2ccccc2N2C(=O)C(CC(C)C)NC21)n1cnc2ccccc2c1=O (centres undefined)
inactive: [1] inactive [at 17.4 µM] | [2] inactive [at 17.4 µM] | [3] | [4] | [5] | [6] | [7] | [8] | [9] | [10] | [11] | [12] | [13] | [14]

COc1cc(O)cc(C)c1C(=O)O[C@H]1[C@@H](O)[C@@H](n2ccc(=O)[nH]c2=O)O[C@@H]1CO
inactive: [1] inactive [at 17.4 µM] | [2] inactive [at 17.4 µM] | [3] | [4] | [5] | [6] | [7] | [8] | [9] | [10] | [11] | [12] | [13] | [14]

COC(=O)C1=CO[C@@H](O[C@@H]2O[C@H](CO)[C@@H](O)[C@H](O)[C@H]2O)/C(=C\CO)[C@@H]1CC(=O)OCCc1ccc(O)cc1
inactive: [1] inactive [at 17.4 µM] | [2] inactive [at 17.4 µM] | [3] | [4] | [5] | [6] | [7] | [8] | [9] | [10] | [11] | [12] | [13] | [14]

CC1=C(CC/C(C)=C/C(=O)O)[C@@]2(C)CCCC(C)(C)C2CC1=O (some centres undefined)
inactive: all assays above

CC1=CC(=O)C(=C(C)C)CC2C(C)(O)CCC12O (centres undefined)
inactive: all assays above

O=C(O)CCc1cccc(O)c1O[C@@H]1O[C@H](CO)[C@@H](O)[C@H](O)[C@H]1O
inactive: all assays above

CC(C)C1NC(=O)C2CCCN2C1=O (centres undefined)
inactive: all assays above

C/C=C1/[C@H](O[C@@H]2O[C@H](CO)[C@@H](O)[C@H](O)[C@H]2O)OC=C(C(=O)OC)[C@H]1CC(=O)OCCc1ccc(O)c(O)c1
inactive: [1] inactive [at 17.4 µM] | [2] inactive [at 17.4 µM] | [3] | [4] | [5] | [6] | [7] | [8] | [9] | [10] | [11] | [12] | [13] | [14]

CC1(C)O[C@H]2CC(=O)OC[C@@]23C1=C(O)C(=O)[C@]1(C)C3CC[C@@]2(C)[C@H](c3ccoc3)OC(=O)[C@H]3O[C@]321 (some centres undefined)
inactive: [1] inactive [at 17.4 µM] | [2] inactive [at 17.4 µM] | [3] | [4] | [5] | [6] | [7] | [8] | [9] | [10] | [11] | [12] | [13] | [14]
